{"source": "the supplement of paper PMC8699584", "key": {"[1]": {"tested_on": "Molm13", "test": "cell viability relative to DMSO control (bortezomib = 0%); higher = less growth inhibition", "details": "10 nM; 72 h", "how_it_was_run": "(§1)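 Acute myeloid leukemia cells were plated at 1000 cells per well in 50 µL onto a 679-compound library of approved and investigational agents in 384-well plates and exposed to a single 10 nM dose for 72 h, in duplicate. Cell viability was measured by CellTiter-Glo luminescence on an EnVision reader. Readings were scaled to percentages by per-plate linear regression, with DMSO-treated cells set at 100% and positive-control-treated cells at 0%.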"}, "[2]": {"tested_on": "Mv4-11", "test": "cell viability relative to DMSO control (bortezomib = 0%); higher = less growth inhibition", "details": "10 nM; 72 h", "how_it_was_run": "as §1"}}, "note": "± gives the standard deviation of the averaged measurements."}
{"compound": "COc1ccc2c(c[n+](C)c3c4cc5c(cc4ccc23)OCO5)c1OC", "note": "[Chelerythrine chloride]", "values": [{"measurement": "cell viability", "setting": "[1]", "value": "115 ± 13", "unit": "%"}, {"measurement": "cell viability", "setting": "[2]", "value": "112 ± 6.5", "unit": "%"}]}
{"compound": "COC(=O)C1(OC)CC2OC1(C)n1c3ccccc3c3c4c(c5c6ccccc6n2c5c31)C(=O)N(C)C4", "note": "(stereo unspecified)", "values": [{"measurement": "cell viability", "setting": "[1]", "value": "115 ± 6.2", "unit": "%"}, {"measurement": "cell viability", "setting": "[2]", "value": "109 ± 2", "unit": "%"}]}
{"compound": "N#C/C(=C\\c1ccc(O)c(O)c1)C(N)=S", "values": [{"measurement": "cell viability", "setting": "[1]", "value": "91.3 ± 7.4", "unit": "%"}, {"measurement": "cell viability", "setting": "[2]", "value": "104 ± 2.4", "unit": "%"}]}
{"compound": "COc1ccc(N(C(=O)Oc2c(C)cccc2C)c2ccnc(Nc3ccc(N4CCN(C)CC4)cc3)n2)c(OC)c1", "values": [{"measurement": "cell viability", "setting": "[1]", "value": "94.5 ± 18", "unit": "%"}, {"measurement": "cell viability", "setting": "[2]", "value": "108 ± 5.2", "unit": "%"}]}
{"compound": "COC[C@H]1OC(=O)c2coc3c2[C@@]1(C)C1=C(C3=O)[C@@H]2CCC(=O)[C@@]2(C)C[C@H]1OC(C)=O", "note": "[Wortmannin]", "values": [{"measurement": "cell viability", "setting": "[1]", "value": "114 ± 9", "unit": "%"}, {"measurement": "cell viability", "setting": "[2]", "value": "110.22 ± 0.09", "unit": "%"}]}
{"compound": "CC(=O)N[C@H]1[C@@H](O[C@@H]2O[C@H](CC(O)[C@H]3O[C@@H](n4ccc(=O)[nH]c4=O)[C@H](O)[C@@H]3O)[C@H](O)[C@H](O)[C@H]2NC(=O)/C=C/CC(C)C)O[C@H](CO)[C@@H](N)[C@@H]1O", "note": "(stereo partly specified) [Tunicamycin]", "values": [{"measurement": "cell viability", "setting": "[1]", "value": "105 ± 14", "unit": "%"}, {"measurement": "cell viability", "setting": "[2]", "value": "103 ± 3.8", "unit": "%"}]}
{"compound": "CC(C)=CCC[C@](C)(O)[C@H]1CC[C@]2(C)[C@@H]1[C@H](O)C[C@@H]1[C@@]3(C)CC[C@H](O[C@@H]4O[C@H](CO)[C@@H](O)[C@H](O)[C@H]4O)C(C)(C)[C@@H]3CC[C@]12C", "note": "[Ginsenoside Rh2]", "values": [{"measurement": "cell viability", "setting": "[1]", "value": "116 ± 2.1", "unit": "%"}, {"measurement": "cell viability", "setting": "[2]", "value": "111 ± 2.3", "unit": "%"}]}
{"compound": "Cc1ccccc1-n1c(Cn2ncc3c(N)ncnc32)nc2cccc(C)c2c1=O", "values": [{"measurement": "cell viability", "setting": "[1]", "value": "117 ± 1.4", "unit": "%"}, {"measurement": "cell viability", "setting": "[2]", "value": "117 ± 14", "unit": "%"}]}
{"compound": "Cc1ccccc1-n1c(Cn2cnc3c(N)ncnc32)nc2cccc(C)c2c1=O", "values": [{"measurement": "cell viability", "setting": "[1]", "value": "108 ± 13", "unit": "%"}, {"measurement": "cell viability", "setting": "[2]", "value": "111 ± 5.5", "unit": "%"}]}
{"compound": "O=C(O)c1nn(Cc2ccc(Cl)cc2Cl)c2ccccc12", "note": "[Lonidamine]", "values": [{"measurement": "cell viability", "setting": "[1]", "value": "123 ± 1.8", "unit": "%"}, {"measurement": "cell viability", "setting": "[2]", "value": "120 ± 4.8", "unit": "%"}]}
{"compound": "COc1cc([C@@H]2c3cc4c(cc3[C@H](O)[C@H]3COC(=O)[C@@H]23)OCO4)cc(OC)c1OC", "note": "[Picropodophyllin (PPP)]", "values": [{"measurement": "cell viability", "setting": "[1]", "value": "98.4 ± 8.1", "unit": "%"}, {"measurement": "cell viability", "setting": "[2]", "value": "109 ± 3.8", "unit": "%"}]}
{"compound": "CN[C@@H]1C[C@H]2O[C@@](C)([C@@H]1OC)n1c3ccccc3c3c4c(c5c6ccccc6n2c5c31)C(=O)NC4", "note": "[Staurosporine]", "values": [{"measurement": "cell viability", "setting": "[1]", "value": "11.9 ± 18", "unit": "%"}, {"measurement": "cell viability", "setting": "[2]", "value": "5.41 ± 3.4", "unit": "%"}]}
{"compound": "O=C([O-])C(Cl)Cl.[Na+]", "note": "[Sodium†Dichloroacetate]", "values": [{"measurement": "cell viability", "setting": "[1]", "value": "74 ± 24", "unit": "%"}, {"measurement": "cell viability", "setting": "[2]", "value": "110.7 ± 0.021", "unit": "%"}]}
{"compound": "CC(=O)OC(C)(C)/C=C/C(=O)[C@](C)(O)[C@H]1[C@H](O)C[C@@]2(C)[C@@H]3CC=C4[C@H](C[C@H](O)C(=O)C4(C)C)[C@]3(C)C(=O)C[C@]12C", "note": "[Cucurbitacin B]", "values": [{"measurement": "cell viability", "setting": "[1]", "value": "61.7 ± 0.99", "unit": "%"}, {"measurement": "cell viability", "setting": "[2]", "value": "82.9 ± 4.3", "unit": "%"}]}
{"compound": "COc1ccc2c(c[n+](C)c3c4cc5c(cc4ccc23)OCO5)c1OC", "note": "[Chelerythrine (chloride)]", "values": [{"measurement": "cell viability", "setting": "[1]", "value": "106 ± 10", "unit": "%"}, {"measurement": "cell viability", "setting": "[2]", "value": "108 ± 1.4", "unit": "%"}]}
{"compound": "CC(C)(C)c1cc(C=C(C#N)C#N)cc(C(C)(C)C)c1O", "note": "[Tyrphostin 9]", "values": [{"measurement": "cell viability", "setting": "[1]", "value": "96.2 ± 18", "unit": "%"}, {"measurement": "cell viability", "setting": "[2]", "value": "99.7 ± 4.1", "unit": "%"}]}
{"compound": "C/C(O)=C(\\C#N)C(=O)Nc1cc(Br)ccc1Br", "values": [{"measurement": "cell viability", "setting": "[1]", "value": "108 ± 6.6", "unit": "%"}, {"measurement": "cell viability", "setting": "[2]", "value": "114 ± 7.8", "unit": "%"}]}
{"compound": "O=c1[nH]c2ccccc2n1C1CCN(Cc2ccc(-c3[nH]c4cc5ncnc5cc4nc3-c3ccccc3)cc2)CC1", "note": "[AKT inhibitor VIII]", "values": [{"measurement": "cell viability", "setting": "[1]", "value": "103 ± 12", "unit": "%"}, {"measurement": "cell viability", "setting": "[2]", "value": "103 ± 5.7", "unit": "%"}]}
